FLuc modulator: counter-screen for miR-21 project: firefly luciferase inhibitors or activators. P08659. purified FLuc, Km substrates, luminescence inhibition. Potency, µM (series often up to 57.5 µM), without a hit: at the top dose activity change, negative = inhibition, most hits filed as inhibitors. 360,000 compounds, 6.9% hits;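 note: plate controls were vehicle for no effect and reference inhibitor for full effect; nearly all actives have a fitted effect of over 55% in size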
Target sequence (P08659 whole entry, looked up): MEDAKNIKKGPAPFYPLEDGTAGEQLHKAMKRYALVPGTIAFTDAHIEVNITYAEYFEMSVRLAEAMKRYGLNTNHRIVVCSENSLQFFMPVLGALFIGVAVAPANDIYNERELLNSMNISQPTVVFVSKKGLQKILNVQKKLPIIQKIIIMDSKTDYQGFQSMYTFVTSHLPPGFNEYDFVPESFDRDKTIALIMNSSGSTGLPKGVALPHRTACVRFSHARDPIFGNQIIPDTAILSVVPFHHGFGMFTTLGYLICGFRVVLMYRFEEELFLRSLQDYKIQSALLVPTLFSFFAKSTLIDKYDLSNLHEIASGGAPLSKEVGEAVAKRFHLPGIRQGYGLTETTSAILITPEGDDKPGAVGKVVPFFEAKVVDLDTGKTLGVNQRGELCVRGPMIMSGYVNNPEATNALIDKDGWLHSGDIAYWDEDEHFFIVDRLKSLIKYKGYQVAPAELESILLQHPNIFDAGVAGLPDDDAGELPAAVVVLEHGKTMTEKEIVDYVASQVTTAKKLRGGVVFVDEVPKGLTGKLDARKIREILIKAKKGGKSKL
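Biochemical qHTS of compounds, final roughly 60 µM downward over six points, against 10 nM purified firefly luciferase using Km concentrations of substrates (10 uM D-luciferin, 10 uM ATP) in Tris acetate pH 7.5 buffer; luminescence output.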
ELG1 genotoxic: inducers of genotoxicity in HEK293T ELG1-luciferase cells; HEK293T ELG1-luciferase reporter, luminescence, 16 h; 330,000 compounds, 1.3% hits; Potency, µM (top dose mostly 46 µM), inactives show top-dose activity change, positive = activation, hits mostly activators; note: % of control where 0% means no effect; nearly all actives have a fitted effect of over 60% in size
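Genotoxicity was scored as increased ELG1-luciferase reporter signal, measured by ONE-Glo luminescence (30 min, room temperature). Compound or vehicle exposure of the HEK293T reporter cells lasted 16 hr at 37°C.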
SMN2 splice up: SMN2 splice variant enhancement; HEK293 SMN2-luciferase splicing reporter, luminescence, 30-36 h; Potency, µM (doses to about 46.1 µM), for the others: at the top dose activity change, positive = activation, hits mostly activators; 210,000 compounds, 2.8% hits; AID 1458; note: % of control where 0% means no effect; nearly all actives have a fitted effect of over 55% in size
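HEK293 cells carry an SMN2 […]–luciferase reporter in which exon 7 inclusion puts luciferase in frame. Cells were plated 10-12 h before compound addition, then incubated 30-36 h at 37C. ONE-Glo luminescence was read; sodium butyrate at 4.5 mM final served as control.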
NPC1 prom act: activators of NPC1 promoter; Huh7 NPC1 promoter luciferase reporter, 24 h; Potency, µM (titrated, usually from 9.22 µM), for inactives: at the highest dose activation, actives largely listed as activators; 320,000 compounds, 2.4% hits; AID 485313; note: % of control where 0% means no effect; nearly all actives have a fitted effect of over 60% in size
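Luminescence from an NPC1 promoter-driven luciferase reporter in stably transfected Huh7 cells was measured after 24 h compound treatment at 37 °C, followed by 10 min ambient incubation with luciferase detection reagent.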
Rab9 promoter act: Rab9 promoter activation. Huh7 Rab9 promoter-luciferase reporter, luminescence, 24 h. Potency, µM (doses to about 9.22 µM), inactives show at the top dose activation, negative = inhibition, hits mostly activators. 320,000 compounds, 2.8% hits; note: % of control where 0% means no effect; nearly all actives have a fitted effect of over 60% in size
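Stable Rab9-luc Huh7, 1500 cells/well, 2 h settle; cmpd in DMSO, 24 h, 37 °C/5% CO2; luciferase reagent 10 min RT; luminescence.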
An asterisk follows results filed as active. Only some compounds are listed: those with a hit (about 7.4% of all), similar ones and a draw of the others. Calls come from the whole dose curve; as a rule, active = well fitted curve in the direction sought with a large enough effect; inconclusive = small, poorly fitted or top-dose-only effect, or another doubt; inactive = no such curve, though single readings can be large; an effect the other way counts as inactive or inconclusive. Potency is the fitted concentration of half-maximal effect.

For Cc1cc(Nc2ccccc2)nn1C(=O)c1ccc(Cl)cc1 the results were FLuc modulator 9.5µM*, ELG1 genotoxic inconclusive, SMN2 splice up -14%, NPC1 prom act -4% and Rab9 promoter act 13%.
For COc1ccc2c(c1)CCc1c(C(=O)N3CCCc4ccccc43)noc1-2 the results were FLuc modulator 13µM*, ELG1 genotoxic inconclusive, SMN2 splice up -18%, NPC1 prom act 14% and Rab9 promoter act 7%.
`Cc1oc(=O)c(NC(=O)c2ccccc2)cc1C(C)O` (stereo not drawn) gave FLuc modulator 7%, ELG1 genotoxic 8%, NPC1 prom act 9% and Rab9 promoter act 11%.
`O=S(=O)(c1cccc2ccccc12)N1CCN(c2ccc(Cl)c(Cl)c2)CC1` gave FLuc modulator 2% and SMN2 splice up -26%.
`CSc1nc(O)c(C(c2ccccc2)c2c(O)nc(SC)[nH]c2=O)c(=O)[nH]1` gave FLuc modulator 5%, ELG1 genotoxic 0%, NPC1 prom act -5% and Rab9 promoter act 5%.
COc1ccc(NC(=O)C2CCC(=O)N2S(=O)(=O)c2ccc(C)cc2)cc1Cl (stereo not drawn) was read as FLuc modulator 2%, ELG1 genotoxic 3%, NPC1 prom act -9% and Rab9 promoter act 3%.
O=C(CSc1ccc(F)cc1)Nc1ccc(Br)cc1 was read as FLuc modulator 13µM*, ELG1 genotoxic inconclusive, SMN2 splice up inconclusive, NPC1 prom act inconclusive and Rab9 promoter act 2.8µM*.
Screening O=S(=O)(Nc1cccc(-c2ccc(N3CCCCCC3)nn2)c1)c1ccccc1 returned FLuc modulator 7.6µM*.
COc1ccccc1C(=O)Nc1nnc(SCC(=O)NC2CCCC2)s1 was read as FLuc modulator 4.8µM*, ELG1 genotoxic 2.3µM* and NPC1 prom act 0.63µM*.
Screening O=C(Cc1c[nH]c2ccccc12)NCc1ccc(Cl)cc1Cl returned FLuc modulator 21µM*, ELG1 genotoxic 7%, SMN2 splice up 17%, NPC1 prom act 0% and Rab9 promoter act -3%.
COc1cccc([C@@H]2Oc3ccc(OC)cc3C(=O)[C@H]2OC(=O)NC2CCCC2)c1 was read as SMN2 splice up 4%.
O=C(Oc1ccc(-c2cnc3ccccc3n2)cc1)c1cccc([N+](=O)[O-])c1 was read as FLuc modulator inconclusive, ELG1 genotoxic 7.3µM*, SMN2 splice up 32µM*, NPC1 prom act inconclusive and Rab9 promoter act inconclusive.
For Cc1ccc(/C=C/C(=O)Nc2ccc(S(=O)(=O)Nc3cc(C)nc(C)n3)cc2)cc1 the results were FLuc modulator 11µM*, ELG1 genotoxic 1%, NPC1 prom act 3% and Rab9 promoter act -1%.
O=C(Nc1nccs1)c1ccc(-c2ccc(F)cc2)o1 was read as FLuc modulator 2.1µM*, ELG1 genotoxic inconclusive, SMN2 splice up 11µM*, NPC1 prom act 2.2µM* and Rab9 promoter act 3.5µM*.
O=C(OCc1cnc(Cl)s1)c1ccccc1Cl was read as FLuc modulator inconclusive, ELG1 genotoxic 1%, SMN2 splice up 6%, NPC1 prom act -3% and Rab9 promoter act 8%.
For CCCN(CC(=O)Nc1ccccc1C)C(=O)c1ccc2c(c1)S(=O)(=O)N=C1CCCCCN12 the results were FLuc modulator -1%, ELG1 genotoxic 1%, NPC1 prom act -2% and Rab9 promoter act 7%.
`N#Cc1c(-n2ncnc2-c2cccc(Br)c2)sc2c1CCCCC2` gave FLuc modulator 3.4µM* and SMN2 splice up -3%.
Screening NC(=S)n1[nH]c(-c2ccc([N+](=O)[O-])cc2)c(N=Nc2cccc([N+](=O)[O-])c2)c1=O returned FLuc modulator inconclusive, ELG1 genotoxic -15%, SMN2 splice up -71%, NPC1 prom act 0% and Rab9 promoter act -17%.
`CC1CCC2(CC1)NC(=O)N(NC(=O)c1cccc(N(C)C)c1)C2=O` (stereo not drawn) gave ELG1 genotoxic 3%, NPC1 prom act 1% and Rab9 promoter act 0%.
`CC1O[C@@H](OCC2O[C@@H](Oc3cc(O)c4c(c3)OC(c3ccc(O)cc3)CC4=O)[C@H](O)[C@@H](O)[C@@H]2O)[C@H](O)[C@H](O)[C@H]1O` (stereo partly drawn) gave FLuc modulator -2%, ELG1 genotoxic 0%, NPC1 prom act -1% and Rab9 promoter act 1%.
`O=S(=O)(c1cccs1)N1CCN(Cc2nc3ccccc3s2)CC1` gave FLuc modulator 17µM*, ELG1 genotoxic 28%, SMN2 splice up -38%, NPC1 prom act -2% and Rab9 promoter act -2%.
`CCOc1ccc(/C=C/C(=O)c2c(O)c3ccccc3oc2=O)cc1` gave FLuc modulator 11µM*, ELG1 genotoxic 1%, SMN2 splice up -23%, NPC1 prom act -1% and Rab9 promoter act 15%.
For CC(NC(=O)C1CC1)c1ccc(-c2ccccc2)cc1 (stereo not drawn) the results were FLuc modulator -1%, ELG1 genotoxic 1%, NPC1 prom act -1% and Rab9 promoter act 10%.
Screening CSc1nc2ccc3nc(NC(=O)c4ccccc4)sc3c2s1 returned FLuc modulator inconclusive, ELG1 genotoxic inconclusive, SMN2 splice up inconclusive, NPC1 prom act 3.2µM* and Rab9 promoter act 3.5µM*.
CCOC(=O)C1CCCN(C(=O)c2cc(Nc3ccc(OC)cc3)nc3ccccc23)C1 (stereo not drawn) was read as FLuc modulator 15µM* and SMN2 splice up -5%.
Screening CC(C)(C)c1ccc(S(=O)(=O)N2CCN(CC(=O)NC(=O)NC3CCCCC3)CC2)cc1 returned FLuc modulator 8%, ELG1 genotoxic 0%, NPC1 prom act -4% and Rab9 promoter act 3%.
CN(CC(=O)Nc1cccc(F)c1)C(=O)c1ccc2c(c1)OCCO2 was read as FLuc modulator inconclusive, ELG1 genotoxic 16%, NPC1 prom act 0% and Rab9 promoter act -5%.
For Cc1ccc(C(=O)NC(=S)Nc2ccccc2C(F)(F)F)cc1 the results were FLuc modulator inconclusive, ELG1 genotoxic 0%, NPC1 prom act -3% and Rab9 promoter act 15%.
For Cc1ccn2cc(-c3cccc(NC(=O)c4ccccc4)c3)nc2c1 the results were FLuc modulator 4.3µM*, ELG1 genotoxic 1%, SMN2 splice up inconclusive, NPC1 prom act 3% and Rab9 promoter act 22%.
For COc1ccc(NC(=O)CSc2n[nH]c(-c3ccncc3)n2)cc1Cl the results were ELG1 genotoxic 10%.
O=C(Nc1ccc2c(c1)OCO2)Nc1ccc2c(c1)OCO2 was read as FLuc modulator inconclusive, ELG1 genotoxic inconclusive, SMN2 splice up 7.9µM*, NPC1 prom act 1.4µM* and Rab9 promoter act 1.8µM*.
CC(=O)N1CCc2cc(S(=O)(=O)NCCCN3CCC(C)CC3)ccc21 was read as FLuc modulator 1%, ELG1 genotoxic 1%, NPC1 prom act -1% and Rab9 promoter act -1%.
COc1cccc(/C=N/NC(=O)N/N=C/c2cccc(OC)c2O)c1O was read as FLuc modulator 4.3µM*, ELG1 genotoxic -7%, NPC1 prom act -2% and Rab9 promoter act -3%.
`Cc1ccc(OCc2cc(C(=O)N3CC4C[C@@H]5CC3C[C@H](C4)C5)no2)cc1C` gave FLuc modulator 8.5µM*, ELG1 genotoxic inconclusive, NPC1 prom act 3.5µM* and Rab9 promoter act 1.4µM*.
Cc1nn(C)cc1CN(C)C(=O)c1cc(-c2ccccc2)nc2ccc(Br)cc12 was read as FLuc modulator 21µM*, ELG1 genotoxic -12%, SMN2 splice up -11%, NPC1 prom act 2% and Rab9 promoter act 15%.

Compound activity as filed in PubChem.
